Results filed as inconclusive are left out. Calls of active or inactive are those of the source. The call rests on the fitted dose curve; in most records, active means well fitted activation curve with a large enough effect in the main read-out, with a control signal flat; inconclusive means small, poorly fitted or top-dose-only effect, or effect the other way, or a change in a side signal; inactive means no such curve, though single readings can be large or run the other way.

From PubChem BioAssay AID939 (National Center for Advancing Translational Sciences (NCATS), 2007) come the findings set out here.
Potency means the concentration at half of the fitted maximal effect.

Tested on in the first assay: not listed separately
The assay can be described thus: Confirmation Concentration-Response Assay for Agonists of the Thyroid Stimulating Hormone Receptor. On activation: % of control where 0% means no effect. To be noted: HEK293 TSHR-CNG cells, membrane potential dye, cAMP; measured here: parental HEK293 counter-screen max. An excerpt:
(§1) NIH Chemical Genomics Center [NCGC] NIH Molecular Libraries Screening Centers Network [MLSCN] MLSCN Grant: 1 X01 MH080680-01 PI Name: Dr. Marvin Gershengorn, NIH NCGC Assay Overview: Thyroid Stimulating Hormone Receptor TSH is an alpha/beta heterodimeric glycoprotein hormone secreted from the anterior pituitary gland which belongs to the glycoprotein hormone family. The actions of TSH are mediated by a seven-transmembrane receptor, which upon TSH binding couples preferentially to the G-alpha (s) protein (Gs), resulting in activation of adenylate cyclase and increase in cyclic adenosine 3', 5' monophosphate (cAMP). The TSH receptor (THSR) is mainly expressed in thyroid follicular cells and regulates their growth and function. Recombinant TSH is used to activate TSHR in patients with thyroid cancer receiving thyroid hormone suppression therapy and to screen for residual tumor after surgery, but it is expensive and must be administered intramuscularly. An orally active small molecule TSHR agonist would serve as an invaluable research tool for studying TSHR pharmacology and physiology, and would have multiple advantages in therapeutic settings. However, no selective small molecule agonist of the TSH receptor exists, and no small molecule screen for TSHR agonists has ever been reported. This cell based assay utilized a cyclic nucleotide gated ion channel (CNG) as a biosensor for cAMP induction by potential TSHR agonists. TSHR cell line HEK 293 cells stably expressing the TSHR as well as a modified CNG were purchased from BD biosciences. Stimulation of cAMP production causes the CNG to open and subsequent membrane depolarization to occur. A fluorescent membrane potential dye (BD biosciences) was utilized to detect cAMP stimulation in TSHR cells. The cells were maintained in DMEM medium (Invitrogen) containing 10 % FBS (Hyclone), 100 units/ml Penicillin, 100 ug/ml Streptomycin (Invitrogen), and 250 ug/ml Geneticin (Invitrogen) and 1 ug/ml Puromycin (Invitrogen) at 37C in 5% CO2. HEK 293 cells expressing CNG but without TSHR (parental cells) were used in concert to control for compounds signaling through endogenous receptors and targets of HEK 293 cells.
(§2) NCGC Assay Protocol Summary: High Throughput Screening. Freshly passaged cells (TSHR or parental) were dispensed into 1536-well assay plates at 4 ul/well in DMEM containing phenol red (Invitrogen), 10% FCS (Hyclone), and 100 units/ml Penicillin, 100 ug/ml Streptomycin (Invitrogen) and incubated at 37 C with 5% CO2 for 20 to 36 hrs before the robotic screening. The screen was initiated by addition of 4 ul/well membrane potential dye containing 100 uM RO 20-1724 (Sigma Aldrich), followed by 60 min incubation at room temperature to allow for dye equilibration across the cell membrane. 23 nl/well compound or control was then added to the assay plates, which were incubated for additional 30 min before reading a Envision fluorescence plate reader (Perkin Elmer) in bottom-read mode for fluorescence intensity (emission at 590 nm). Keywords: Thyroid-stimulating hormone TSH, TSHR, TSHR agonist, quantitative high throughput screening, qHTS, HTS, probe identification, CNG, cAMP, cyclic nucleotide gated ion channel PubChem
As to `CCC(=NCC1CCCO1)c1c(O)n(Cc2ccccc2)c(=O)[nH]c1=O` (centres undefined), the max response was 5.62%.
`CCn1c(C)c(C(=O)O)c2cc(OC)ccc21`: the max response came to 6.15%.
In the case of `CCOC(=O)C1=C(C)OC(N)=C(C(=O)OC)C12C(=O)Nc1ccc(Br)cc12` (centres undefined), the max response is -4.55%.
Still for that read-out and setting: then `C=CCN1C(=O)C2(C(C(=O)OCC)=C(N)Oc3c2c(=O)oc2ccccc32)c2ccccc21` (centres undefined), with -4.89%; and `CN(C)c1ccc(CN2CC=C(c3ccc(F)cc3)CC2)cc1`, with 5.57%; and `O=c1[nH]c(=O)n(Cc2ccco2)c(O)c1C=NC1CC1`, with 5.23%.
Still for that read-out and setting: for `O=C(Nc1nc2ccccc2n1CCN1CCCC1)c1ccc(Cl)cc1` the value was -11%.

In the next assay the target is Thyrotropin receptor (Homo sapiens) (UniProt P16473). Described as above. As to conditions: HEK293 TSHR-CNG cells, membrane potential dye, cAMP; series mostly up to 25.6 µM; activation: at the top concentration.
Sequence of Thyrotropin receptor (Homo sapiens) (P16473 whole entry, looked up): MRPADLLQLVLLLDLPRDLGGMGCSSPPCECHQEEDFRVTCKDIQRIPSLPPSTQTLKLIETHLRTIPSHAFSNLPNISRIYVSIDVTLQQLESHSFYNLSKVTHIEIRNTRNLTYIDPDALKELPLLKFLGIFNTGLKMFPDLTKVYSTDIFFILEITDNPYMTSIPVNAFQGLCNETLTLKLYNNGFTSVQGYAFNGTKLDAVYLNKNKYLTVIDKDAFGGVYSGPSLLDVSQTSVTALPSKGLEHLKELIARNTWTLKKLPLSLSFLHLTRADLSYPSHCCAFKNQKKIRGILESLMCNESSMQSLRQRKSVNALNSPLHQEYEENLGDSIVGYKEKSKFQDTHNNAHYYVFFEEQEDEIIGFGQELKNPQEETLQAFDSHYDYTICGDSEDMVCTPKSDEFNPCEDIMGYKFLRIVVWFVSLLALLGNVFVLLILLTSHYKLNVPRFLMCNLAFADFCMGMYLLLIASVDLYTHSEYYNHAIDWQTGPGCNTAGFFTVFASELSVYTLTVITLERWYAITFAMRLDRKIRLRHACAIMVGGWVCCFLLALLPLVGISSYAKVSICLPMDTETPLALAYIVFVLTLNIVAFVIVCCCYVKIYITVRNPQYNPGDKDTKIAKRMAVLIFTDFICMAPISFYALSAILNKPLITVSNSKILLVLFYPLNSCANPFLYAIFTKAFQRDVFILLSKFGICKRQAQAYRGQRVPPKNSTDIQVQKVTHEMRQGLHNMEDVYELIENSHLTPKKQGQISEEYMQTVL
Excerpt: as §1, §2
Take `CCC(=NCC1CCCO1)c1c(O)n(Cc2ccccc2)c(=O)[nH]c1=O` (centres undefined): the “activation” value is 7.43% (inactive).
The same measure, in the same setting: then `CCn1c(C)c(C(=O)O)c2cc(OC)ccc21`, with 17.1% (inactive); and `CCOC(=O)C1=C(C)OC(N)=C(C(=O)OC)C12C(=O)Nc1ccc(Br)cc12` (centres undefined), with 8.97% (inactive).
As for `C=CCN1C(=O)C2(C(C(=O)OCC)=C(N)Oc3c2c(=O)oc2ccccc32)c2ccccc21` (centres undefined), the Potency is 5.01 µM (active).
Regarding `CN(C)c1ccc(CN2CC=C(c3ccc(F)cc3)CC2)cc1`, the “activation” value is 1.66% (inactive).
On the same count and under the same terms, for `O=c1[nH]c(=O)n(Cc2ccco2)c(O)c1C=NC1CC1` the value was 17.5% [at 32.9 µM] (inactive); for `O=C(Nc1nc2ccccc2n1CCN1CCCC1)c1ccc(Cl)cc1`, -94.7% (inactive).
